The source of these data is PubChem BioAssay (NCATS).

Results filed as inconclusive are left out. Activity calls are given as the source filed them. Calls follow the shape of the dose curve; as a rule, active = well fitted activation curve with a large enough effect; inconclusive = small, poorly fitted or top-dose-only effect; inactive = flat fitted curve, though single readings scatter.

The nature of this assay: Cellular Toxicity (caspase-3) Hek293 (AID 664).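 Also: cells exposed to compound for 16 h at 37 °C before readout.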 Conditions: HEK293 caspase-3 activation, DMSO = 0%, 100 µM tamoxifen = 100%; series mostly up to 92.2 µM. The text has this: NIH Chemical Genomics Center [NCGC]
NIH Molecular Libraries Screening Centers Network [MLSCN]
National Institutes of Environmental Health Sciences [NIEHS]
National Toxicology Program [NTP]
We have developed a 1536-well cell-based assay for quantitative high throughput screening (qHTS) against a number of cell lines to determine in vitro caspase 3/7 of small molecules. This particular assay uses the Hek 293 cell line which is derived from human embryonic kidney cells.
NCGC Assay Protocol Summary:
The Caspase-Glo 3/7 assay (Promega) is a homogeneous method to measure caspase-3 and caspase-7 activities in cultured cells. The quantitation of caspase 3/7 activity is based on the cleavage of a peptide-aminoluciferin substrate. After caspase cleaves the substrate the free aminoluciferin is liberated and serves as the substrate of luciferase, which generates the light. The luminescent signal is proportional to amount of caspase 3/7 activity present.
Using the Caspase-Glo 3/7 assay, the amount of caspase 3/7 activity was measured in the Hek 293 cell line with complete culture medium following compound treatment for 16 hours. The assay was performed in opaque white 1536-well plates. In the screen, tamoxifen and doxorubicin were used as positive controls. Library compounds were measured for their ability to cause the activation of caspase 3/7 in the cell line, as reflected by an increase in luminescence signal, in a concentration-dependent manner. Data were normalized to the controls for basal activity (DMSO only) and 100% stimulation (100 uM tamoxifen). AC50 values were determined from concentration-response data modeled with the standard Hill equation.
qHTS protocol for caspase 3/7 assay in Hek 293 cells
[Step] [Parameter] [Value] [Description]
2. Time; 5 hr; 37 °C incubation
4. Controls; 23 nL; Tamoxifen 0.23 uM to 100 uM & Doxorubicin 7.0 pM to 100 uM
5. Time; 16 hr; 37 °C incubation
6. Reagent; 5 uL; Caspase-Glo 3/7 reagent
7. Time; 20 min; Room Temperature
8. Detection; Luminescence; Viewlux plate reader
Keywords: caspase 3/7, apoptosis, Hek 293 cell line, luminescence, NTPHTS, NTPHTS_NCGC, NIEHS, EPA, DSSTox, MLSMR, MLSCN, NIH Roadmap, qHTS, NCGC
For `CCO[Si](CCCN)(OCC)OCC`, the result was inactive.
To `Nc1ccc(Cl)cc1Cl` belongs “inactive”.
As for `CC1=C2[C@H](/C=C(\C)C(=O)O)CC[C@@H](C)[C@H]2CC1`, the outcome was inactive.
As for `Clc1cc(Cl)c(Cl)cc1Cl`, the outcome was inactive.
With `O=C(O)c1ccccc1` the entry was “inactive”; with `C1OCOCO1`, “inactive”.
With `c1ccc2c(c1)[nH]c1ccccc12` the entry was “inactive”.
To `O=C(O)c1ccccc1C(c1ccc(O)cc1)c1ccc(O)cc1` belongs “inactive”; to `COCC(=O)O`, “inactive”; to `COc1ccc(/C=C/c2cc(OC)cc(=O)o2)cc1`, “inactive”.
In the case of `C=CCOC(=O)c1ccccc1C(=O)OCC=C`, the result was inactive.
With `c1ccc2scnc2c1` the entry was “inactive”.
To `COc1c2ccoc2cc2oc(=O)ccc12` belongs “inactive”.
With `CCCCCCCCO` the entry was “inactive”.
With `C=C(C)C1CC=C(C)C(O)C1` (stereo not given), the result was inactive.
With `CN(C)C=O`, the compound was classed as inactive.
For the compound `O=NO`, the call was inactive.
To `O=C(O)CC(C(=O)O)C(CC(=O)O)C(=O)O` (stereo not given) belongs “inactive”; to `O=C(O)c1ccc(O)cc1O`, “inactive”.
With `C=CCc1ccc(OC)c(OC)c1` the entry was “inactive”; with `CC12CCC(CC1=O)C2(C)C` (stereo not given), “inactive”.
To `O=[N+]([O-])c1cccc(Cl)c1Cl` belongs “inactive”; to `c1ccc2c(c1)c1cccc3ccc4cccc2c4c31`, “inactive”.
Turning to `CCCN(CCC)C(=O)SCC`, the compound was classed as inactive.
For the compound `COC(=O)CCCCC(=O)OC`, the compound was called inactive.
For the compound `COc1ccc2nc(N)sc2c1`, the compound was called inactive.
`O=S(=O)(O)c1ccccc1`: the result was inactive.
With `CCCCCCCCCCCCCC(=O)O` the entry was “inactive”; with `O=C1CCc2ccccc2O1`, “inactive”; with `C=Cc1ccccc1Cl`, “inactive”.
For `O=C1c2ccccc2C(=O)C1c1ccc2ccccc2n1`, the result was inactive.
In the case of `c1ccccc1`, the result was inactive.
With `COC(=O)c1ccc(C)cc1`, the outcome was inactive.
On to `S=C1NC=NC2N=CNC12` (stereo not given), for which the outcome was inactive.
With `C=CC(=O)OCCOCCOCCOCCOC(=O)C=C` the entry was “inactive”.
To `CCCCC(CC)CN` (stereo not given) belongs “inactive”.
With `CCC(O)OC(O)CC` (stereo not given) the entry was “inactive”; with `CC(=O)OC/C=C(\C)CCC=C(C)C`, “inactive”.
As to `CCCCOCCO`, the call was inactive.
To `O[C@@H]([C@H](O)[C@@H](O)CBr)[C@@H](O)CBr` belongs “inactive”.
